Source: PubChem BioAssay (Tox21)
Inconclusive results are not listed. Active and inactive are the calls of the source. Calls come from the whole dose curve; as a rule, active = well fitted curve in the direction sought with a large enough effect in the repeat runs; inconclusive = weak or mixed curves; inactive = no such curve, though single readings can be large; an effect the other way counts as inactive or inconclusive.

Columns and labels:
[1] = A CellTox Green Cytotoxicity Assay to monitor cytotoxicity in HEK293 cells - 40 hour (AID 1224871); note: nearly all actives have a fitted effect of over 45% in size
Procedure, shortened: (§1)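 Seeding of HEK293 cells together with cytotoxicity dye preceded a 5 h incubation at 37 C/5% CO2. Test compounds in DMSO were then added and fluorescence monitored across 40 h.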

[2] = qHTS RealTime-Glo MT Cell Viability Assay in HEK293 cells - 16 hour (AID 1224872); note: top concentration of the series differs between compounds; nearly all actives have a fitted effect of over 50% in size
Procedure, shortened: (§2)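 Viability tracked continuously by luminescence as live cells reduce a prosubstrate for NanoLuc; HEK293 cells preincubated 5 h, compound-treated at 37 C, and read at 0, 8, 16, 24, 32 and 40 h.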

[3] = qHTS RealTime-Glo MT Cell Viability Assay in HepG2 cells - 8 hour (AID 1224873); note: nearly all actives have a fitted effect of over 55% in size
Procedure, shortened: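 HepG2 cells mixed with RealTime-Glo MT reagents (NanoLuc plus cell-permeant prosubstrate) were seeded at 600 cells/well, incubated 5 h at 37 C/5% CO2, then pinned with compounds in DMSO; nonlytic luminescence tracked viability during 40 h treatment.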

[4] = qHTS RealTime-Glo MT Cell Viability Assay in HEK293 cells - 40 hour (AID 1224874); details: RealTime-Glo luminescence; max response: active compounds read low; note: nearly all actives have a fitted effect of over 50% in size
Procedure, shortened: (§3)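 Tox21 screen in HEK293 using RealTime-Glo MT chemistry, with cells and reagent co-dispensed. Luminescence proportional to viable cell number was captured at intervals during 40 h compound exposure at 37 C.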

[5] = A CellTox Green Cytotoxicity Assay to monitor cytotoxicity in HEK293 cells - 24 hour (AID 1224875); note: series mostly up to about 77 µM; nearly all actives have a fitted effect of over 45% in size
Procedure, shortened: as §1

[6] = A CellTox Green Cytotoxicity Assay to monitor cytotoxicity in HepG2 cells - 16 hour (AID 1224876); note: nearly all actives have a fitted effect of over 45% in size
Procedure, shortened: (§4)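 Nonlytic assay: viable cells exclude the dye, so fluorescence scales with cell death. HepG2 at 600 cells/well, compounds added after 5 h, signal read across 40 h.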

[7] = qHTS RealTime-Glo MT Cell Viability Assay in HepG2 cells - 32 hour (AID 1224877); note: nearly all actives have a fitted effect of over 55% in size
Procedure, shortened: (§5)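 Viability was tracked continuously by NanoLuc luminescence from prosubstrate reduced by living HepG2 cells, at successive time points over 40 h of compound exposure. Cells with reagent were preincubated 5 h at 37 °C before compound addition.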

[8] = A CellTox Green Cytotoxicity Assay to monitor cytotoxicity in HepG2 cells - 24 hour (AID 1224878); note: nearly all actives have a fitted effect of over 45% in size
Procedure, shortened: as §4

[9] = A CellTox Green Cytotoxicity Assay to monitor cytotoxicity in HepG2 cells - 40 hour (AID 1224879); note: nearly all actives have a fitted effect of over 40% in size
Procedure, shortened: as §4

[10] = qHTS RealTime-Glo MT Cell Viability Assay in HEK293 cells - 0 hour (AID 1224880)
Procedure, shortened: as §3

[11] = A CellTox Green Cytotoxicity Assay to monitor cytotoxicity in HEK293 cells - 32 hour (AID 1224881); note: nearly all actives have a fitted effect of over 40% in size
Procedure, shortened: as §1

[12] = A CellTox Green Cytotoxicity Assay to monitor cytotoxicity in HepG2 cells - 32 hour (AID 1224883); note: nearly all actives have a fitted effect of over 50% in size
Procedure, shortened: as §4

[13] = qHTS RealTime-Glo MT Cell Viability Assay in HepG2 cells - 16 hour (AID 1224885); note: nearly all actives have a fitted effect of over 50% in size
Procedure, shortened: as §5

[14] = qHTS RealTime-Glo MT Cell Viability Assay in HEK293 cells - 24 hour (AID 1224886)
Procedure, shortened: as §2

[15] = qHTS RealTime-Glo MT Cell Viability Assay in HEK293 cells - 8 hour (AID 1224887)
Procedure, shortened: as §3

[16] = A CellTox Green Cytotoxicity Assay to monitor cytotoxicity in HEK293 cells - 16 hour (AID 1224888); note: nearly all actives have a fitted effect of over 35% in size
Procedure, shortened: as §1

[17] = qHTS RealTime-Glo MT Cell Viability Assay in HepG2 cells - 0 hour (AID 1224889); note: nearly all actives have a fitted effect of over 50% in size
Procedure, shortened: as §5

[18] = A CellTox Green Cytotoxicity Assay to monitor cytotoxicity in HepG2 cells - 8 hour (AID 1224890); note: nearly all actives have a fitted effect of over 45% in size
Procedure, shortened: as §4

[19] = A CellTox Green Cytotoxicity Assay to monitor cytotoxicity in HepG2 cells - 0 hour (AID 1224882); note: nearly all actives have a fitted effect of over 35% in size
Procedure, shortened: as §4

[20] = A CellTox Green Cytotoxicity Assay to monitor cytotoxicity in HEK293 cells - 8 hour (AID 1224884); note: nearly all actives have a fitted effect of over 35% in size
Procedure, shortened: as §1
% is set by controls: 0 for no effect and ±100 for the full control effect.

CCCCCCCCCCl
inactive: Potency [1] | Potency [2] | outcome [3] | max response [4] -0.474% | outcome [5] | outcome [6] | outcome [7] | outcome [8] | Potency [9] | Potency [10] | Potency [11] | Potency [12] | outcome [13] | Potency [14] | Potency [15] | outcome [16] | Potency [17] | outcome [18]

C[C@H](N)[C@H](O)c1cccc(O)c1
inactive: Potency [1] | Potency [2] | outcome [3] | max response [4] -0.629% | outcome [5] | outcome [6] | outcome [8] | Potency [9] | Potency [10] | Potency [11] | outcome [19] | Potency [12] | Potency [20] | outcome [13] | Potency [14] | Potency [15] | outcome [16] | Potency [17] | outcome [18]

O=S(=O)(O)CCN1CCN(CCO)CC1
inactive: Potency [1] | Potency [2] | outcome [3] | max response [4] -3.48% | outcome [5] | outcome [6] | outcome [7] | outcome [8] | Potency [9] | Potency [10] | outcome [19] | Potency [12] | Potency [20] | outcome [13] | Potency [14] | Potency [15] | outcome [16] | Potency [17] | outcome [18]

CCC(C)NC(N)=O (stereo not given)
inactive: Potency [1] | Potency [2] | outcome [3] | max response [4] 0.218% | outcome [5] | outcome [6] | outcome [8] | Potency [9] | Potency [10] | Potency [11] | outcome [19] | Potency [12] | Potency [20] | Potency [15] | outcome [16] | Potency [17] | outcome [18]

NC(CO)C(=O)NNCc1ccc(O)c(O)c1O (stereo not given)
inactive: Potency [1] | Potency [2] | outcome [3] | max response [4] 2.85% | outcome [5] | outcome [6] | outcome [8] | Potency [9] | Potency [10] | Potency [11] | outcome [19] | Potency [12] | Potency [20] | outcome [13] | Potency [15] | outcome [16] | Potency [17] | outcome [18]

COc1cc(N)ccc1C
inactive: Potency [1] | Potency [2] | outcome [3] | max response [4] 8.05% | outcome [5] | outcome [6] | outcome [8] | Potency [9] | Potency [10] | Potency [11] | outcome [19] | Potency [12] | Potency [20] | outcome [13] | Potency [14] | Potency [15] | outcome [16] | Potency [17] | outcome [18]

O=S(=O)(O)c1cc(O)c2ccc(Nc3ccccc3)cc2c1
inactive: Potency [1] | Potency [2] | outcome [3] | max response [4] 11.9% | outcome [5] | outcome [6] | outcome [8] | Potency [9] | Potency [10] | Potency [11] | outcome [19] | Potency [12] | Potency [20] | outcome [13] | Potency [14] | Potency [15] | outcome [16] | outcome [18]

Nc1ccc([N+](=O)[O-])c(N)c1
inactive: Potency [1] | Potency [2] | outcome [3] | max response [4] -10.3% | outcome [5] | outcome [6] | outcome [8] | Potency [9] | Potency [10] | Potency [11] | outcome [19] | Potency [12] | Potency [20] | outcome [13] | Potency [14] | Potency [15] | outcome [16] | Potency [17] | outcome [18]

COCCOCCOCCOCCOCCO
inactive: Potency [1] | Potency [2] | outcome [3] | max response [4] 0.969% | outcome [5] | outcome [6] | outcome [7] | outcome [8] | Potency [9] | Potency [10] | Potency [11] | Potency [12] | outcome [13] | Potency [15] | outcome [16] | Potency [17] | outcome [18]

CC(C)(C)OC(=O)c1ccc(O)cc1
inactive: Potency [1] | Potency [2] | outcome [3] | max response [4] -26.7% | outcome [5] | outcome [6] | outcome [7] | Potency [10] | Potency [11] | outcome [19] | Potency [20] | Potency [14] | Potency [15] | outcome [16] | Potency [17] | outcome [18]

Cc1ccc(C=O)cc1C
inactive: Potency [1] | Potency [2] | outcome [3] | max response [4] 2.17% | outcome [5] | outcome [6] | outcome [8] | Potency [9] | Potency [10] | Potency [11] | outcome [19] | Potency [12] | Potency [20] | outcome [13] | Potency [14] | Potency [15] | outcome [16] | Potency [17] | outcome [18]

OCCCCC(O)CO (stereo not given)
inactive: Potency [1] | Potency [2] | outcome [3] | max response [4] 5.78% | outcome [5] | outcome [6] | outcome [8] | Potency [9] | Potency [10] | Potency [11] | outcome [19] | Potency [12] | Potency [20] | outcome [13] | Potency [14] | Potency [15] | outcome [16] | Potency [17] | outcome [18]

COc1ccc(Br)c(C)c1
inactive: Potency [1] | Potency [2] | outcome [3] | max response [4] 4.1% | outcome [5] | outcome [6] | outcome [8] | Potency [9] | Potency [10] | Potency [11] | outcome [19] | Potency [12] | Potency [20] | outcome [13] | Potency [14] | Potency [15] | outcome [16] | Potency [17] | outcome [18]

C=C(C)C(=O)OCC(C)(C)COC(=O)C(=C)C
inactive: Potency [1] | Potency [2] | outcome [3] | max response [4] 2.01% | outcome [5] | outcome [6] | outcome [8] | Potency [9] | Potency [10] | Potency [11] | outcome [19] | Potency [12] | Potency [20] | outcome [13] | Potency [15] | outcome [16] | Potency [17] | outcome [18]
